# Resorufin fluor: resorufin region autofluorescence. Compound fluorescence, resorufin region 547/598 nm, buffer; active compounds read high. max dye-equivalent concentration, M. 0.04% of 59,000 active
#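 Dye-equivalent concentration values derive from comparing each well's 547/598 nm fluorescence against resorufin standards included on every plate. Incubation was 15 min at room temperature in 100 mM Tris, pH 8.0.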
# A488 autofl: compound fluoresces in the A488 spectral region | 0.1% of 59,000 active | max dye equivalency, M | AID 591 | compound autofluorescence, A488 spectral region, dye equivalency; Compound Type: qHTS ECL - MLSMR
#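 Read-out: relative fluorescence at 480/540 nm, expressed as Alexa 488 dye-equivalent concentration from a six-point A488 standard included per plate. Conditions: 100 mM Tris, pH 8.0; 15 min incubation, room temperature.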
# Texas Red fluor: compounds fluorescent in Texas Red spectral region; Compound fluorescence, Texas Red channel, 547/618 nm; active compounds read high; max dye-equivalent concentration, M; 0.06% of 59,000 active; in the data active = max dye-equivalent concentration above about 10 nM; inconclusive = between about 1.1 nM and that limit
#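 Dye-equivalent concentrations come from scaling compound signal (ex 547, em 618 nm) to six Texas Red standard concentrations run on every plate, after 15 min room-temperature incubation in pH 8.0 Tris (100 mM).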
# Fluorescein autfl: compound autofluorescence in fluorescein spectral region; max fluorescein-equivalent concentration, M; 0.91% of 59,000 active; AID 593; Compound autofluorescence, 480/540 nm, fluorescein-equivalent; active compounds read high; in the data active = max fluorescein-equivalent concentration above about 10 nM; inconclusive = between about 1.1 nM and that limit
#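 Fluorescein stocks ranging 3 mM down to 300 nM, plus DMSO blanks, were pinned alongside compounds to build a per-plate standard curve. Buffer: 100 mM Tris, pH 8.0. Incubation 15 min, room temperature; filters 480/540 nm.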
# Rhodamine fluor: compound autofluorescence in rhodamine spectral region; Rhodamine-region fluorescence, 547/598 nm, Tris buffer; active compounds read high; max dye-equivalent concentration, M; 0.05% of 59,000 active; AID 594; in the data active = max dye-equivalent concentration above about 11 nM; inconclusive = between about 1.1 nM and that limit
#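 Steps: pin-transfer compounds into pH 8.0 Tris (100 mM), hold 15 min at room temperature, image with a 547/598 nm filter pair, and convert intensities to rhodamine-equivalent concentration using a six-point on-plate rhodamine series.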
# A647 fluor: compound autofluorescence in A647 spectral region. Compound fluorescence, A647 channel (570/671 nm), Tris buffer. max dye-equivalent concentration, M. 59,000 tested, under 10 active
#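 Compound fluorescence was measured in 100 mM Tris buffer, pH 8.0, after 15 min at room temperature, using 570 nm excitation and 671 nm emission filters. Signal was normalized to a per-plate Alexa 647 standard curve and expressed as dye-equivalent concentration at each compound concentration.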
# Numbers stand for hits; - = inactive; ? = inconclusive; ! = repeats disagree. Most compounds without a hit are left out; they make up all but 0.9% or so of the library. Unless noted, no rule for the calls is given here.
SMILES,Resorufin fluor,A488 autofl,Texas Red fluor,Fluorescein autfl,Rhodamine fluor,A647 fluor
CC(=O)c1c(C)nc2cc(Cl)ccc2c1N,-,-,-,-,-,-
COC(=O)c1ccc(C2/C(=C(/O)c3ccc(OC(C)C)cc3)C(=O)C(=O)N2c2cc(C)on2)cc1 (centres undefined),-,-,?,-,-,-
c1ccc(/C(=N/Nc2nc3ccccc3s2)c2ccccn2)cc1,-,-,-,?,-,-
CCC[C@H]1C[C@H](C(=O)N[C@@H]([C@H]2O[C@@H](SC)[C@@H](O)[C@@H](O)[C@@H]2O)[C@H](C)Cl)N(C)C1,-,-,-,?,-,-
CCOC(=O)N1CC=C2C(C#N)=C(N)C(C#N)(C#N)[C@H](c3ccc(OCC)c(OCC)c3)[C@H]2C1,-,-,-,-,-,-
CN(C)c1ccc(N/C=C/C(=O)c2ccc(F)cc2)cc1,-,-,-,2.44e-08M,-,-
CN1CCc2c(sc3c2C(=O)NC(c2ccco2)N3)C1 (centres undefined),-,-,-,1.3e-08M,-,-
COC(=O)c1ccc(C2/C(=C(/O)c3ccc(OC)cc3)C(=O)C(=O)N2c2cc(C)on2)cc1 (centres undefined),-,-,-,1.02e-08M,-,-
CCOc1cccc(C2C(C(=O)c3ccc(C)o3)=C(O)C(=O)N2c2nccs2)c1 (centres undefined),-,?,-,4.33e-08M,-,-
Nc1ccccc1S[C@@H](C[N+](=O)[O-])c1ccc2c(c1)OCO2,-,-,-,?,-,-
Fc1ccc(Br)cc1C1C=C(c2ccc(Br)s2)Nc2ncnn21 (centres undefined),-,-,-,?,-,-
Nc1ncnc2c1ncn2[C@@H]1O[C@@H](C(=O)NC2CC2)[C@H](O)[C@@H]1O,-,-,?,?,-,-
N#CC1=C(N)SC(N)=C(C#N)C1c1ccnc2ccccc12,-,-,-,?,-,-
COc1cc2c(cc1OC)CN(C(=O)CSc1nc(N)c(C#N)cc1C#N)CC2,-,-,?,1.9e-08M,-,-
COc1cc(/C=c2\s/c(=C(/C#N)C(=O)N3CCCC3)n(-c3ccccc3)c2=O)ccc1O,-,-,-,?,-,-
CC(C)n1c(=NC(=O)c2ccco2)c(C#N)cc2c(=O)n3ccccc3cc21,-,-,?,1.14e-08M,-,-
CCN(CC)c1ccc2c(c1)C(=O)N(C)C2=O,-,-,?,1.13e-08M,-,-
CCOC(=O)N1CCN(Cc2nc3c(c(=O)n(C)c(=O)n3C)n2CCCc2ccccc2)CC1,?,?,?,5.55e-08M,?,-
Cc1ccc(C2C(C#N)=C(N)SC(N)=C2C#N)cc1,-,-,-,2.32e-08M,-,-
Cc1nc2ccc(Cl)cc2nc(C)/c1=N\O,-,?,?,1.08e-07M,-,-
N#Cc1c(/N=C/c2ccco2)sc2c1CCCCC2,-,-,-,-,-,-
FC(F)(F)c1ccccc1-c1cc(NCc2cccs2)ncn1,-,-,-,?,-,-
COc1ccc2cc(C(c3nnnn3CCc3ccccc3)N3CCC(O)CC3)c(=O)[nH]c2c1 (centres undefined),1.29e-08M,-,4.1e-08M,1.44e-08M,2.4e-08M,-
COc1cccc(C2C=C(c3ccc(Br)s3)Nc3ncnn32)c1OC (centres undefined),-,-,-,1.45e-08M,-,-
Cc1cc2c(cc1C)NC(c1c(C)n(C)n(-c3ccccc3)c1=O)C1=C(CC(C)(C)CC1=O)N2 (centres undefined),-,?,?,4.3e-08M,-,-
SMILES,Resorufin fluor,A488 autofl,Texas Red fluor,Fluorescein autfl,Rhodamine fluor,A647 fluor
C=CCOn1c(=O)c(-c2ccc(OC)cc2)[n+]([O-])c2ccccc21,-,-,?,-,-,-
C=CCn1c(/N=C/c2ccc(N(C)C)cc2)nc2ccccc21,-,-,-,2.07e-08M,-,-
N#Cc1c(/N=C/c2cccs2)sc2c1CCC2,-,-,-,?,-,-
O=c1c(-c2ccc(Cl)cc2)nc2cnc(N3CCOCC3)nc2n1C1CC1,-,-,-,1.05e-08M,-,-
C[C@H](O)C(=O)C1=Nc2c(nc(N)[nH]c2=O)NC1,-,?,?,4.02e-08M,-,-
COc1c(O)ccc2c1CN1CCc3cc4c(cc3[C@@H]1C2)OCO4,-,-,-,?,-,-

# Screening results (PubChem BioAssay)
